The source of these data is PubChem BioAssay (Tox21).

SMILES strings stand for the structures. Several values for one entry are separate records, joined by “and”; a condition that tells them apart may be missing. Equal entries are not always repeated. A number with no mark means an inactive call. Inconclusive results are not listed. Activity calls are given as the source filed them. Unless noted, the call rests on the fitted dose curve; in most records, active means well fitted curve in the direction sought with a large enough effect in the repeat runs; inconclusive means weak or mixed curves; inactive means flat fitted curve, though single readings scatter.

Assay [1] can be described thus: qHTS assay to test for compound auto fluorescence at 535 nm (green) in HEK293 cells (AID 720680). Background: qHTS replaces the single test concentration by a dilution series.
Assay [2] can be described thus: qHTS assay to test for compound auto fluorescence at 460 nm (blue) in HEK293 cell free culture (AID 720681). Further: potency means the concentration at half of the fitted maximal effect. In short, it runs like this: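 Test compounds were pinned into cell-free culture medium (DMEM with 10% FBS) and fluorescence was read directly at Ex/Em 405/460 nm. Signals were expressed as fluorescence equivalents of triamterene, with DMSO vehicle as control.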

A short description of assay [3]: qHTS assay to test for compound auto fluorescence at 535 nm (green) in HEK293 cell free culture (AID 720682). In short, it runs like this: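 Using fluorescein as calibrant, autofluorescence was quantified at 485/535 nm in cell-free DMEM containing 10% FBS after pintool addition of compound or vehicle.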
Assay [4] is described as follows: qHTS assay to test for compound auto fluorescence at 590 nm (red) in HEK293 cell free culture (AID 720683). In short, it runs like this: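 Tox21 10K library compounds were pinned into cell-free DMEM with 10% FBS and fluorescence was read at excitation 540 nm. Activity is expressed as Rose Bengal sodium equivalency.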
Assay [5] can be described thus: qHTS assay to test for compound auto fluorescence at 590 nm (red) in HepG2 cell free culture (AID 720684). In short, it runs like this: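 Ex 540 / Em 590 nm read of compound in cell-free MEM (10% FBS). Rose Bengal sodium reference.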
Assay [6] in a line: qHTS assay to test for compound auto fluorescence at 460 nm (blue) in HepG2 cell free culture (AID 720685). Further: potency means the concentration at half of the fitted maximal effect. In short, it runs like this: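 Cell-free plates of MEM plus 10% FBS received 23 nL compound or DMSO vehicle; blue-channel (405/460 nm) intensity scored against triamterene as reference fluorophore.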
Assay [7] is described as follows: qHTS assay to test for compound auto fluorescence at 535 nm (green) in HepG2 cell free culture (AID 720686).
Assay [8] in a line: qHTS assay to test for compound auto fluorescence at 460 nm (blue) in HepG2 cells (AID 720687). Further: potency means the concentration at half of the fitted maximal effect. In short, it runs like this: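 Cells (2,000/well in MEM with 10% FBS) attached overnight at 37 C, then were exposed to compound or DMSO for 1 hr at 37 C, 5% CO2. Fluorescence read at Ex/Em 405/460 nm, expressed as triamterene-equivalent signal.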
Assay [9] concerns the target Glucocorticoid receptor (Homo sapiens) (UniProt P04150). In words: qHTS assay to identify small molecule agonists of the glucocorticoid receptor (GR) signaling pathway (AID 720691; active means well fitted activation curve with a large enough effect in the signal ratio in the repeat runs, not every such curve was filed as active; the % refers to the signal ratio). To be noted: GR-bla HeLa, beta-lactamase reporter ratio, 18 h; activation: at 62.4 µM (top of the series). In short, it runs like this:
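Compounds in DMSO, alongside positive controls, were added to GR-bla HeLa reporter cells and incubated 18 h at 37 C; GRE-driven beta-lactamase was detected by fluorescence after 2 h with FRET substrate at room temperature.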
Tags describe the fitted curve by direction and shape or compound fluorescence and quenching.

Sequence of Glucocorticoid receptor (Homo sapiens) (P04150 whole entry, looked up): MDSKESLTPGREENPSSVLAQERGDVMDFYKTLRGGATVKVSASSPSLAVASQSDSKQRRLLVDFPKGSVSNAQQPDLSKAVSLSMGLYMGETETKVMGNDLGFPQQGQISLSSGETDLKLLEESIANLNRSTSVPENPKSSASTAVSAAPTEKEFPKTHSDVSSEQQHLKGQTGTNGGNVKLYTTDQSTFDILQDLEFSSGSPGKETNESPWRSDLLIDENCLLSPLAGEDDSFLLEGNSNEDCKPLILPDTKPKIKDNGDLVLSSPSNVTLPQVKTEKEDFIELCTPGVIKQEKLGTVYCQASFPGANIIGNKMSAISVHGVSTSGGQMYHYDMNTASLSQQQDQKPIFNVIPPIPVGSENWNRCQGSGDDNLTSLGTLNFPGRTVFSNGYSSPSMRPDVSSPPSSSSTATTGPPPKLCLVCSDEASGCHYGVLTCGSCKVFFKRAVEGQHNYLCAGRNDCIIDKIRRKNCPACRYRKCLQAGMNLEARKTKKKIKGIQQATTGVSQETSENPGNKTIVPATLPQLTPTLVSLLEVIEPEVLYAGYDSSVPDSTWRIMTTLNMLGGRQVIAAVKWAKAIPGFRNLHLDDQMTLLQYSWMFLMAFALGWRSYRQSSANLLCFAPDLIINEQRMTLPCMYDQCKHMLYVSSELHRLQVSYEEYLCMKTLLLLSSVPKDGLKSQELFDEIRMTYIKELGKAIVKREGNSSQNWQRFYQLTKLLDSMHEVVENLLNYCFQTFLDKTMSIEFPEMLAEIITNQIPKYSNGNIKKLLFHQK

As for `CCCCN(CCCC)c1ccc(C(=O)c2ccccc2C(=O)O)c(O)c1`, the result in assay [1] and in assay [3] was inactive. The Potency entry in assay [2], in assay [4], in [5], in assay [6], in assay [7] and in assay [8] was “inactive” throughout.

For the molecule `C=C(C)C(=O)OCC(O)COc1ccc(C(C)(C)c2ccc(OCC(O)COC(=O)C(=C)C)cc2)cc1` (stereo unspecified), the call in [1] and in [3] was inactive. Also, the Potency result in [2], in [4], in [5], in [6], in assay [7] and in assay [8] was “inactive” throughout.

In the case of `CN1CCN(CCC(=O)N2c3ccccc3Sc3ccc(C(F)(F)F)cc32)CC1`, the result in [1] and in assay [3] was inactive. For the same molecule, the Potency entry in [2], in assay [4], in assay [5], in assay [6], in assay [7] and in [8] was “inactive” throughout.

Consider `Cc1ccc(-n2nc(C(C)(C)C)cc2NC(=O)Nc2ccc(OCCN3CCOCC3)c3ccccc23)cc1`, for which the call in [1] and in assay [3] was inactive. Besides, the Potency result in assay [2], in assay [4], in assay [5], in assay [6], in assay [7] and in [8] was “inactive” each time.

For the molecule `O=C(OCC(COC(=O)c1ccccc1)(COC(=O)c1ccccc1)COC(=O)c1ccccc1)c1ccccc1`, the outcome in [1] and in assay [3] was inactive. In addition, the Potency entry in assay [2], in assay [4], in assay [5], in assay [6], in [7] and in [8] was “inactive” in each case.

Consider `Oc1ccc(N=Nc2ccccc2)cc1`, for which the result in [1] and in [3] was inactive. The Potency result in [2], in [4], in [5], in assay [6], in assay [7] and in [8] was “inactive” throughout.

With `CCN(Cc1cccnc1)C(=O)c1cccc(Cl)c1[C@]1(C)C(=O)N(Cc2ccc(OC)cc2OC)c2ccc(Cl)cc21`, the outcome in [1] and in assay [3] was inactive. Also, the Potency entry in assay [2], in [4], in assay [5], in assay [6], in assay [7] and in assay [8] was “inactive” each time.

As to `CCCCCCCCOc1ccccc1C(=O)Nc1ccc(C(=O)OCC[N+](C)(CC)CC)cc1`, the outcome in [1] and in [3] was inactive. The Potency entry in assay [2], in assay [4], in [5], in assay [6], in [7] and in [8] was “inactive” each time.

In the case of `O=[N+]([O-])c1cc(Cl)c(Cl)c(Cl)c1Cl`, the result in [1] and in assay [3] was inactive. In addition, the Potency result in assay [2], in assay [4], in assay [5], in [6], in assay [7] and in [8] was “inactive” in each case.

In the case of `CC1(C)CCC(C)(C)c2cc(C(=O)Nc3ccc(C(=O)O)cc3)ccc21`, the result in assay [1] and in assay [3] was inactive. In addition, the Potency result in assay [2], in assay [4], in [5], in [6], in assay [7] and in assay [8] was “inactive” throughout.

As for `CCCC(c1cc(C(C)(C)C)c(O)cc1C)c1cc(C(C)(C)C)c(O)cc1C`, the molecule was called inactive in assay [1] and in assay [3]. Also, the Potency entry in assay [2], in assay [4], in assay [5], in assay [6], in assay [7] and in assay [8] was “inactive” in each case.

In the case of `N=C1C=CC(=C(c2ccc(N)cc2)c2ccc(N)cc2)C=C1`, the molecule was classed as inactive in assay [1] and in assay [3]. Besides, the Potency entry in assay [2], in [4], in assay [5], in [6], in assay [7] and in assay [8] was “inactive” each time.

On to `CC(C)(C)C(=O)OCOC(=O)C1N2C(=O)CC2S(=O)(=O)C1(C)C` (stereo unspecified), for which the molecule was classed as inactive in assay [1] and in assay [3]. The Potency entry in assay [2], in assay [4], in assay [5], in assay [6], in [7] and in assay [8] was “inactive” in each case.

As for `CS(=O)(=O)CCNCc1ccc(-c2ccc3ncnc(Nc4ccc(OCc5cccc(F)c5)c(Cl)c4)c3c2)o1`, the molecule was called inactive in assay [1] and in assay [3]. Also, the Potency result in assay [2], in assay [4], in assay [5], in assay [6], in assay [7] and in assay [8] was “inactive” each time.

Consider `Oc1ccc2cc(SSc3ccc4cc(O)ccc4c3)ccc2c1`, for which the molecule was called inactive in assay [1] and in assay [3]. Further, the Potency result in assay [2], in [4], in [5], in [6], in [7] and in assay [8] was “inactive” in each case.

On to `N=C1N=C(N)c2cc3ccccc3cc21`, for which the molecule was called inactive in assay [1] and in [3]. The figures for the Potency in assay [2], in assay [6] and in [8] were 31.6 µM (active), 28.2 µM [fluorescent] (active) and 38.7 µM [fluorescent] (active), respectively. For the same molecule, the Potency result in assay [4], in assay [5] and in [7] was “inactive” in each case.

As to `Clc1ccc2cc3ccccc3cc2c1`, the molecule was called inactive in assay [1] and in assay [3]. The Potency entry in [2], in assay [4], in assay [5], in assay [6], in [7] and in assay [8] was “inactive” in each case.

With `Nc1c2ccccc2nc2ccccc12`, the result in assay [1] and in assay [3] was inactive. Further, the Potency in [2] was 11.2 µM (active) and 15.8 µM (active); in assay [6] it was 14.1 µM [fluorescent] (active) and 15.8 µM [fluorescent] (active); in assay [8], 11.2 µM [fluorescent] (active) and 15.8 µM [fluorescent] (active). The Potency result in assay [4], in assay [5] and in [7] was “inactive” in each case.

`O=C(O)c1ccc(Cl)c(Cl)c1`: the result in [1] and in [3] was inactive. The Potency entry in assay [2], in assay [4], in [5], in [6], in assay [7] and in assay [8] was “inactive” in each case.

Regarding `CC[C@H](c1ccc(O)cc1)[C@@H](CC)c1ccc(O)cc1`, the result in [1] and in assay [3] was inactive. Further, the Potency entry in [2], in assay [4], in [5], in [6], in [7] and in assay [8] was “inactive” throughout. Moreover, the Potency result in assay [9] is “inactive”.
